Screening results from PubChem BioAssay.
PAX8 reporter: inhibitors of PAX8-driven TPO luciferase reporter, primary screen, RMG-I cells, single concentration; inhibition, % at 12.6 µM; 360,000 tested, 1.2% active; SteadyGlo, 24 h; AID 652154, 2013;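 active = mean replicate inhibition at least 60% with every replicate also reaching 60%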;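 also: luciferase light reporting Pax8 driven TPO promoter activity; plate controls were median of neutral control wells for no effect and mitoxantrone controls for full effect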
EWS-Fli block: EWS/Fli-driven NR0B1 reporter inhibitors, primary screen, A673 cells, NR0B1 luciferase, luminescence, MLPCN library; viability-normalised; inhibition, % at 12.6 µM; 350,000 tested, 0.67% active;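 active = mean inhibition of at least 50% after viability correction, with every replicate also passing that limit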;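 also: firefly luciferase signal divided by Alamar Blue viability fluorescence both relative to DMSO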
Wnt act: Wnt/beta-catenin pathway activators, primary screen, cell-based, plate reader, single point; Wnt/beta-catenin reporter cell assay, activator; activation, % at 9.35 µM; 300,000 tested, 1.2% active; AID 743398, 2014; in the data active = activation above about 30%, passing the limit was not always enough;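 also: 0% = neutral control wells and 100% = positive control wells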
MITF TRPM1 HTS: activators of MITF-driven TRPM1 promoter reporter, primary screen, cell-based, SK-MEL-5, luciferase, single point | SK-MEL-5 TRPM1-promoter luciferase, 24 h; % of positive control, neutral wells = 0 | AID 588334, 2011 | 300,000 tested, 0.75% active | activation, % at 12.5 µM;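 active = mean activation of at least 80% with every replicate also reaching 80%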;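 also: 0% = neutral control wells and 100% = parthenolide positive control wells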
TRPM1 prom inh: inhibitors of MITF-dependent TRPM1 promoter reporter, primary screen, cell-based, SK-MEL-5, single point, luciferase | SK-MEL-5 TRPM1 promoter luciferase, 24 h | inhibition, % at 12.5 µM | 330,000 tested, 0.83% active;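 active = mean inhibition across replicates of 60% or more, whatever share of single replicates reaches that level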
esBAF inh: Bmi1 luciferase reporter increase in mESCs, primary screen, esBAF inhibitor project, mouse ES cells, Bmi1 luciferase knock-in, single point. 350,000 tested, 2% active. reporter increase, % at 12.5 µM. 24 h; 100% = twice the neutral-well signal; in the data active = activation above about 40%;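 also: 0% = median of the plate's neutral control wells and 100% = double that signal; a rise in the Bmi1 reporter signal indicates esBAF inhibition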
DNA binding: DNA binders by acridine orange displacement, dose response, counter-screen for EWS/Fli inhibitor project, biochemical, fluorescence polarization, cherry-pick; AID 720586, 2013; salmon sperm DNA acridine orange fluorescence polarization; shares compounds with EWS-Fli block; AC35, µM (titrated, usually from 68 µM), without a hit: at the highest dose activity change, negative = DNA binding; 640 tested, 2% active;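 active = fitted curve reaches a 35% signal fall AC35 below twice the sample's top valid tested dose, actives reach about 48 µM in these data; inactive = the rest, including activity in the rising direction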;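 also: lower polarization ratio signals compound binding to DNA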
Starred values were filed as active, the others as inactive; . = not tested or not shown; ! = a repeat was not active. Rows were chosen to be rich in hits. Some 4% of all compounds tested hit in one or more screens of this group.

SMILES | PAX8 reporter | EWS-Fli block | Wnt act | MITF TRPM1 HTS | TRPM1 prom inh | esBAF inh | others
O=C(Cc1ccccc1)N1C[C@@H]2[C@H](c3ccccc31)[C@@H](CO)N2Cc1ccccc1 | 13 | 4 | . | . | . | -4
O=C(Cc1ccncc1)N1CCCCN2[C@H](CO)[C@H](c3ccc(C#Cc4ccccc4F)cc3)[C@H]2C1 | -7 | 1 | . | . | . | 0
COc1ccc(C(c2nnnn2Cc2ccccc2)N2CCC(n3c(=O)[nH]c4ccccc43)CC2)cc1 (configuration not stated) | 89* | -1 | -1 | . | . | -11
COC(=O)C1=C(c2ccc(OCc3ccccc3)cc2)C[C@@H]2CC[C@H]1N2C(=O)NCc1ccc(C(C)(C)C)cc1 | 86* | 30 | -4 | . | . | 0
COc1cccc(-c2ccc3c(c2)C2c4cnnn4-c4ccccc4C(=O)N2CC3)c1 (configuration not stated) | 19 | 59* | -6 | . | . | .
COc1cccc(C2C([N+](=O)[O-])=C(N)Oc3c2c(=O)oc2ccccc32)c1 (configuration not stated) | -1 | . | 1 | . | -4 | -1
O=C(Cc1ccccc1)N1CC2(C1)[C@H](c1ccccc1)[C@@H](CO)N2Cc1cccc(F)c1 | 45 | 3 | . | . | . | .
CN(C)CCCN=Cc1c(O)n(CCc2ccc(F)cc2)c(=O)[nH]c1=O | -10 | . | 38* | . | 4 | -1
O=C(Cc1ccncc1)N1CCCCN2[C@@H](CO)[C@@H](c3ccc(C#CC4(O)CCCC4)cc3)[C@@H]2C1 | 13 | . | . | . | . | .
COC(=O)[C@@H]1[C@@H](CO)[C@@H]2Cn3c(ccc(-c4ccc(F)cc4)c3=O)[C@H]1N2Cc1ccccc1 | -15 | -6 | . | . | . | 0
O=C(O)[C@H]1[C@H](CO)[C@H]2Cn3c(ccc(-c4ccc(F)cc4)c3=O)[C@@H]1N2CC1CCCC1 | 24 | -3 | . | . | . | .
C=C1C(=O)O[C@@H]2C[C@@H](C)[C@@H]3C4OC4C(=O)[C@@]3(C)[C@@H](O)[C@H]12 (some centres not stated) | 104* | 73* | -26 | -100 | 101* | 12
COC(=O)C1=C(c2cccc(OCc3ccccc3)c2)C[C@@H]2CC[C@H]1N2C(=O)NCc1cc(C)oc1C(F)(F)F | 63* | 5 | -16 | -11 | 9 | 4
O=C(Nc1ccc(OC(=O)N2CCCCC2)cc1)N1CCOCC1 | 58 | 76* | -15 | -68 | 66* | -72 | DNA binding=-2%
CC(=O)OC1CC(OC2C(O)CC(OC3C(O)CC(OC4CCC5(C)C(CCC6C5CC(O)C5(C)C(C7=CC(=O)OC7)CCC65O)C4)OC3C)OC2C)OC(C)C1OC1OC(CO)C(O)C(O)C1O (configuration not stated) | 111* | 65* | -22 | -69 | 70* | -5 | DNA binding=-10%
CCOC(=O)[C@]12Cc3c(cc(OC)c(OC)c3OC)[C@H]1N(C1CCCCC1)C(=O)c1ccccc12 | 89* | 48 | -3 | . | . | .
CCN1[C@@H]2c3ccc(-c4cccc(C(=O)N(C)C)c4)c(=O)n3C[C@H]1[C@H](CO)[C@H]2C(=O)OC | -13 | -2 | . | . | . | -10
C[n+]1c(-c2ccccc2)cc(CCCCc2cc(-c3ccccc3)[n+](C)c(-c3ccccc3)c2)cc1-c1ccccc1 | 96* | 17 | 0 | -36 | 40 | 7
COC(=O)[C@H]1[C@H](CO)[C@H]2Cn3c(ccc(-c4ccccc4F)c3=O)[C@@H]1N2Cc1ccncc1 | 1 | -3 | . | . | . | 12
CC=Cc1ccc2n(c1=O)C[C@H]1[C@H](CO)[C@@H](C(=O)O)[C@@H]2N1S(=O)(=O)c1ccccc1F (mixture of isomers) | 2 | -13 | . | . | . | 0
O=C(Nc1ccc(Cl)c(Cl)c1)c1ccco1 | -74 | -63 | 9 | 54 | -60 | 60*
Cc1cc(C=C2C(=O)NC(=S)NC2=O)c(C)n1C1CCCC1 | -2 | -51 | 6 | 32 | -35 | 48*
COC1C(O)C(C)OC(OC2CCC3(C)C(CCC4C3C(O)CC3(C)C(C5=CC(=O)OC5)CCC43O)C2)C1O (configuration not stated) | 108* | 51* | -26 | . | 73* | . | DNA binding=3%
N#Cc1cccc(-c2ccc([C@H]3[C@H]4CN(C(=O)Cc5ccncc5)CCCCN4[C@H]3CO)cc2)c1 | 28 | . | . | . | . | .
OC[C@H]1Nc2ccc(C#Cc3cccnc3)cc2[C@H]2NCC[C@H]21 | . | 1 | . | . | . | .
SMILES | PAX8 reporter | EWS-Fli block | Wnt act | MITF TRPM1 HTS | TRPM1 prom inh | esBAF inh | others
Cc1ccc(-c2cc(-c3ccccc3)cc(-c3ccccc3)[n+]2-c2ccc(C(=O)O)cc2)cc1 | 12 | -7 | 1 | -1 | -1 | -44
COc1ccc(C2c3c(nc(C)[nH]c3=O)Oc3c2c(=O)oc2ccccc32)cc1 (configuration not stated) | 2 | 8 | 36* | . | . | .
COC1/C=C/C=C(\C)Cc2cc(O)c(Cl)c(c2)N(C)C(=O)CC(OC(=O)C(C)C)C2(C)OC2C(C)C2CC1(O)NC(=O)O2 (configuration not stated) | 76* | 41 | -22 | -60 | 59 | .
Cc1ccc(N)c(N)c1 | . | -47 | 29 | 99* | -103 | -22
CC12CCC(O)CC1CCC1C2CCC2(C)C(C3=CC(=O)OC3)CCC12O (configuration not stated) | 106* | 67* | -4 | . | 68* | . | DNA binding=-8%
CN1C(=O)NC(=O)/C(=C\C=C\c2ccccc2[N+](=O)[O-])C1=O | 10 | 67* | 1 | . | . | .
O=C(Cc1ccccn1)N1CCCCN2[C@H](CO)[C@@H](c3ccc(C#Cc4ccccc4)cc3)[C@H]2C1 | -15 | 1 | . | . | . | .
Nc1ncnc2c1ncn2[C@@H]1O[C@H](COP(=O)(O)CP(=O)(O)O)[C@@H](O)[C@H]1O | -17 | 9 | -3 | -4 | 2 | 0
CCOC(=O)[C@]12Cc3cc(Cl)ccc3[C@H]1N(C1CCCCC1)C(=O)c1cc(OC)ccc12 | 105* | 68* | -20 | . | . | .
Brc1ccc(-[n+]2c(-c3ccccc3)cc(-c3ccccc3)cc2-c2ccccc2)cc1 | 98* | 49 | -18 | -69 | 70* | -50
COC(=O)[C@H]1[C@H](CO)[C@H]2Cn3c(ccc(C4=CCCCC4)c3=O)[C@@H]1N2CC1CCCCC1 | . | 26 | . | . | . | .
